From PubChem BioAssay (EPA / NIEHS)
Records with an inconclusive call do not appear. Activity calls are given as the source filed them. Rule for the calls, unless noted: active = hit-call score of the fitted dose curve at least 0.9, where 1 is the maximum; inactive = score below 0.9.

Key:
[1] = molecular target: Nuclear respiratory factor 1 (Homo sapiens) (UniProt Q16656); experiment: ATG_NRF1_CIS: Attagene CIS-FACTORIAL HepG2 Assay for human Nuclear Respiratory Factor 1 (NRF1) Orphan Gene (AID 2282987); conditions: HepG2 NRF1 cis-element reporter, Attagene multiplex; actives raise or lower the signal
Outline: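 Using DMSO as baseline, gain- or loss-of-signal was fitted for reporter mRNA levels in HepG2 cells transiently transfected with cis-regulated reporter units. Samples were taken 24 h after dosing and read by RT-PCR with capillary electrophoresis.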

[2] = ATG_NFI_CIS: Attagene CIS-FACTORIAL HepG2 Assay for human Nuclear Factor I (NFI) (AID 2282989); conditions: HepG2 cis-regulatory reporter, NFI response element transcription; actives raise or lower the signal
Outline: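 Multiplexed cis-reporter system in human HepG2 cells reports native TF activity as reporter mRNA induction 24 h post-dose. Fragments labelled with 6-FAM, HpaI-digested and resolved by capillary electrophoresis; activity fitted both directions versus DMSO.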

[3] = molecular target: Myc proto-oncogene protein (Homo sapiens) (UniProt P01106); experiment: ATG_Myc_CIS: Attagene CIS-FACTORIAL HepG2 Assay for human Myelocytomatosis (Myc) Proto-Oncogene Transcription Factor (AID 2282990); conditions: HepG2, Attagene cis-reporter transcription factor activity; actives raise or lower the signal
Outline: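 HepG2, transient MRTU transfection (cis promoters, endogenous TFs); 24 h dosing; TriZol RNA → oligo(dT) RT → PCR → 6-FAM primer extension → HpaI cut → CE. Bidirectional fit vs DMSO.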

[4] = ATG_NF_kB_CIS: Attagene CIS-FACTORIAL HepG2 Assay for human Nuclear Factor Kappa B (NF-kB) (AID 2282991); conditions: HepG2 Attagene cis-factorial NF-kB reporter mRNA; actives raise or lower the signal
Outline: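 Endpoint from a 52-component multiplexed HepG2 reporter panel: cis-regulated transcription units transiently transfected, 24 h dosing, reporter mRNA quantified by RT-PCR and capillary electrophoresis, scored as increase or decrease against DMSO.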

[5] = ATG_NRF2_ARE_CIS: Attagene CIS-FACTORIAL HepG2 Assay for human Nuclear Factor Erythroid 2 Related Factor 2 (NFR2) response to Antioxidant Response Elements (ARE) (AID 2282992); conditions: HepG2 Attagene ARE/NRF2 reporter, transcription factor activity; actives raise or lower the signal;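 for AC50: reporter mRNA level measured by RT-PCR and capillary electrophoresis fluorescence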
Outline: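 Transient MRTU transfection of HepG2; 24 h compound exposure; TriZol RNA, RT with oligo(dT), PCR, 6-FAM primer extension, HpaI cut, CE. Bidirectional fit vs DMSO.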

[6] = ATG_Oct_MLP_CIS: Attagene CIS-FACTORIAL HepG2 Assay for human Octamer-Binding Transcription Factor (Oct) (AID 2282993); conditions: HepG2 Attagene cis-factorial Oct reporter, mRNA; actives raise or lower the signal
Outline: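 After 24 h compound exposure, transfected HepG2 cells were lysed for total RNA; reporter-specific cDNA was PCR-amplified, fluorescently labelled and sized by capillary electrophoresis. Bidirectional curve fitting used DMSO as baseline.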

[7] = molecular target: Cellular tumor antigen p53 (Homo sapiens) (UniProt P04637); experiment: ATG_p53_CIS: Attagene CIS-FACTORIAL HepG2 Assay for human p53 Transcription Factor (AID 2282994); conditions: HepG2 p53 cis-element reporter, Attagene mRNA; actives raise or lower the signal
Outline: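 HepG2, transient MRTU transfection (cis promoter elements, endogenous TFs); 24 h dosing; RNA isolation, RT-PCR, 6-FAM primer extension, HpaI digest, CE fluorescence; bidirectional fit vs DMSO.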

[8] = BSK_3C_TissueFactor: BioMAP Diversity Plus: 3C Assay for Tissue Factor Biomarker Activity (AID 2282997); conditions: BioMAP 3C HUVEC, tissue factor biomarker readout; actives raise or lower the signal
Outline: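 Primary human umbilical vein endothelial cells in the 3C system were exposed to test chemical for 24 h, then Tissue Factor measured by ELISA. Activity was fitted bidirectionally against DMSO as negative control and baseline.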

[9] = BSK_3C_uPAR: BioMAP Diversity Plus: 3C Assay for Urokinase-type plasminogen activator receptor (uPAR) Biomarker Activity (AID 2282998); conditions: BioMAP 3C HUVEC, uPAR biomarker ELISA; actives raise or lower the signal
Outline: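 Values derive from bidirectional curve fitting relative to DMSO, which served as baseline of activity. uPAR was measured by ELISA in human umbilical vein endothelial primary cultures 24 h after compound addition.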

[10] = BSK_3C_VCAM1: BioMAP Diversity Plus: 3C Assay for Vascular cell adhesion molecule 1 (VCAM1) Biomarker Activity (AID 2282999); conditions: BioMAP 3C HUVEC, VCAM1 ELISA, cytokine-stimulated; actives raise or lower the signal
Outline: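 Endothelial cells from human umbilical vein are treated with test chemical. At 24 h, VCAM-1 is measured by ELISA, and responses in either direction are fitted relative to DMSO.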

[11] = BSK_4H_Eotaxin3: BioMAP Diversity Plus: 4H Assay for Eotaxin 3 Biomarker Activity (AID 2283000); conditions: primary human endothelial cells (HUVEC); actives raise or lower the signal;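 for outcome: CCL26 protein level quantified by ELISA in parallel with SRB cytotoxicity check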
Outline: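 HUVEC, 24 h post-dose, ELISA for Eotaxin-3/CCL26. Gain or loss of signal fitted bidirectionally vs DMSO baseline.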

[12] = molecular target: human Retinoic Acid Receptor beta (RARb), RARB (gene 5915) (UniProt P10826); experiment: ATG_RARb_TRANS: Attagene TRANS-FACTORIAL HepG2 Assay for human Retinoic Acid Receptor beta (AID 2283004; active = hit-call score of the fitted dose curve at least 0.9, where 1 is the maximum)
Outline: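 HepG2 cells transiently transfected with multiplexed GAL4-UAS reporter units expressing chimeric NR–Gal4 fusions; 24 h compound exposure. Reporter mRNA quantified by RT-PCR, 6-FAM labelling, HpaI digestion and capillary electrophoresis; gain-of-signal fitted against DMSO baseline.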

[13] = molecular target: Peroxisome proliferator-activated receptor gamma (Homo sapiens) (UniProt P37231); experiment: ATG_PPARg_TRANS: Attagene TRANS-FACTORIAL HepG2 Assay for human Peroxisome Proliferator-activated Receptor-gamma (PPARg) (AID 2283007; active = hit-call score of the fitted dose curve at least 0.9, where 1 is the maximum)
Outline: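 Endpoint reflects upward reporter mRNA change versus DMSO controls. Setup: transiently transfected HepG2, GAL4-UAS reporters driven by chimeric NR-Gal4, 24 h incubation, RT-PCR with capillary electrophoresis read-out.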

[14] = molecular target: Nuclear receptor subfamily 1 group I member 2 (Homo sapiens) (UniProt O75469); experiment: ATG_PXR_TRANS: Attagene TRANS-FACTORIAL HepG2 Assay for human Pregnane X Receptor (PXR) (AID 2283008; active = hit-call score of the fitted dose curve at least 0.9, where 1 is the maximum)
Outline: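 Read-out is fluorescence of labelled reporter cDNA fragments separated by capillary electrophoresis after RT-PCR and HpaI digestion. Source: HepG2 cells carrying PXR-GAL4/UAS reporter constructs, treated 24 h; activity fitted upward relative to DMSO.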

[15] = BSK_3C_Proliferation: Cell Proliferation Assessment in the BioMAP Diversity Plus: 3C Assay (AID 2283006); conditions: primary human endothelial cells (HUVEC);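 for AC50: potency may reflect either rise or fall in cell number versus DMSO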
Outline: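 Subconfluent HUVEC (3C system) cultured with chemical; relative cell number read at 48 h by sulforhodamine B total-protein staining (0.1% SRB after 10% TCA fixation, 560 nm). Bidirectional fit relative to DMSO.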

[16] = read-out: Intercellular Adhesion Molecule 1 (ICAM1), ICAM1 (gene 3383); experiment: BSK_3C_ICAM1: BioMAP Diversity Plus: 3C Assay for Intercellular Adhesion Molecule 1 (ICAM1) Biomarker Activity (AID 2283003); conditions: primary human endothelial cells (HUVEC); actives raise or lower the signal
Outline: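 HUVEC primary cells stimulated under 3C conditions; ICAM1 measured by ELISA 24 h after compound dosing. Curves fitted bidirectionally against the DMSO baseline. Overt cytotoxicity checked by SRB staining of parallel cultures.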

[17] = molecular target: Retinoic acid receptor alpha (Homo sapiens) (UniProt P10276); experiment: ATG_RARa_TRANS: Attagene TRANS-FACTORIAL HepG2 Assay for human Retinoic Acid Receptor alpha (RARa) (AID 2283005; active = hit-call score of the fitted dose curve at least 0.9, where 1 is the maximum;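 for AC50: potency for increased reporter signal meaning RARa activation over DMSO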)
Outline: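 Reporter transcripts, measured by RT-PCR with fluorescent labeling and capillary electrophoresis after 24 h dosing, reflect activity of an exogenous human RARa–GAL4 fusion in transiently transfected HepG2. Fitted for increase relative to DMSO.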

[18] = molecular target: human Retinoic Acid Receptor gamma (RARg), RARG (gene 5916) (UniProt P13631); experiment: ATG_RARg_TRANS: Attagene TRANS-FACTORIAL HepG2 Assay for human Retinoic Acid Receptor gamma (RARg) (AID 2283009; active = hit-call score of the fitted dose curve at least 0.9, where 1 is the maximum)
Outline: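 HepG2 transiently transfected with GAL4-UAS reporter units and chimeric NR-Gal4 constructs; 24 h compound exposure. Reporter mRNA quantified by RT-PCR, FAM labeling, HpaI digestion and capillary electrophoresis; gain-of-signal versus DMSO.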

[19] = molecular target: human Peroxisome Proliferator-activated Receptor delta (PPARd), PPARD (gene 5467) (UniProt Q03181); experiment: ATG_PPARd_TRANS: Attagene TRANS-FACTORIAL HepG2 Assay for human Peroxisome Proliferator-activated Receptor delta (PPARd) (AID 2283002; active = hit-call score of the fitted dose curve at least 0.9, where 1 is the maximum)
Outline: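 Transient HepG2 transfection (multiple GAL4-UAS RTUs, chimeric receptor-Gal4); 24 h dosing; total RNA → oligo(dT) RT → PCR → 6-FAM primer extension → HpaI cut → CE. Positive direction vs DMSO.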

[20] = molecular target: human Peroxisome Proliferator-activated Receptor alpha (PPARa), PPARA (gene 5465) (UniProt Q07869); experiment: ATG_PPARa_TRANS: Attagene TRANS-FACTORIAL HepG2 Assay for human Peroxisome Proliferator-activated Receptor alpha (PPARa) (AID 2283001; active = hit-call score of the fitted dose curve at least 0.9, where 1 is the maximum)
Outline: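 Read-out is fluorescence of reporter cDNA fragments resolved by capillary electrophoresis after RT-PCR. Human HepG2 liver cells carried transfected PPARa-Gal4 chimera and GAL4-UAS reporter units, treated 24 h; activity scored as increase over DMSO.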

Sequence of Nuclear receptor subfamily 1 group I member 2 (Homo sapiens) (O75469 whole entry, looked up, the tested form may be a part): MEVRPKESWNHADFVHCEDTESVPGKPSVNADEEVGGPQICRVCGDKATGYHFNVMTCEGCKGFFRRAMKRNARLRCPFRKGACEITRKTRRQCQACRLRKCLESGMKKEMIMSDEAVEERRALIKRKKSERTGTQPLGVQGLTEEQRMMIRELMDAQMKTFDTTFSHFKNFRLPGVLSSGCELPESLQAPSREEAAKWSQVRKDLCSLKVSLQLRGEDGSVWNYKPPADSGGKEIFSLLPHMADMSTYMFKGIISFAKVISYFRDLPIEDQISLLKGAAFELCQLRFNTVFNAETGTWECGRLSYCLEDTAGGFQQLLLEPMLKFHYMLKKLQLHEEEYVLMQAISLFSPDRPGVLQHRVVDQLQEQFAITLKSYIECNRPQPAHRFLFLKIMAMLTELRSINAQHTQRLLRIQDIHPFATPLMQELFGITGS
Sequence of human Retinoic Acid Receptor gamma (RARg), RARG (gene 5916) (P13631 whole entry, looked up, the tested form may be a part): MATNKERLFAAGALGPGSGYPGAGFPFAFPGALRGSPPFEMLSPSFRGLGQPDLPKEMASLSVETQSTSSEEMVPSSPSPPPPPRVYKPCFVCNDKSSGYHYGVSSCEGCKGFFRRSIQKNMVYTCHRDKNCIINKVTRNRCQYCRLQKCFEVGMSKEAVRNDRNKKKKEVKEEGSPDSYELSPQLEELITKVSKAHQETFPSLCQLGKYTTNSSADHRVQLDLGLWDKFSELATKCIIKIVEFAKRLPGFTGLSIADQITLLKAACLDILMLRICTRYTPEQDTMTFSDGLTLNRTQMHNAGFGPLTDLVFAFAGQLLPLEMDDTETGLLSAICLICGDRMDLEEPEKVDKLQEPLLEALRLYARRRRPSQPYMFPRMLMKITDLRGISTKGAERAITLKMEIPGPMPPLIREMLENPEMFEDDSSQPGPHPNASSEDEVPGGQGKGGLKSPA
Sequence of Myc proto-oncogene protein (Homo sapiens) (P01106 whole entry, looked up): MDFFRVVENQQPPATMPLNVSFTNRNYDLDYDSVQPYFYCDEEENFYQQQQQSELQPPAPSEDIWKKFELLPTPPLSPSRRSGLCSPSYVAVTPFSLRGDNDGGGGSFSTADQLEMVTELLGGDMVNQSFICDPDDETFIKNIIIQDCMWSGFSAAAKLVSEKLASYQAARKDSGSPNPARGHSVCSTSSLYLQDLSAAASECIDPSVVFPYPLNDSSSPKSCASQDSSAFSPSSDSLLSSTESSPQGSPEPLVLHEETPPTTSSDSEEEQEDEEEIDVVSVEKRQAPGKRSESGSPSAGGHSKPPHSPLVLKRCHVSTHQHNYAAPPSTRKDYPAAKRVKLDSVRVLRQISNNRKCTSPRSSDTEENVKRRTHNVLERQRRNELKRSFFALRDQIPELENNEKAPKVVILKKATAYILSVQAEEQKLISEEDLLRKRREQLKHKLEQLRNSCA
Sequence of Cellular tumor antigen p53 (Homo sapiens) (P04637 whole entry, looked up): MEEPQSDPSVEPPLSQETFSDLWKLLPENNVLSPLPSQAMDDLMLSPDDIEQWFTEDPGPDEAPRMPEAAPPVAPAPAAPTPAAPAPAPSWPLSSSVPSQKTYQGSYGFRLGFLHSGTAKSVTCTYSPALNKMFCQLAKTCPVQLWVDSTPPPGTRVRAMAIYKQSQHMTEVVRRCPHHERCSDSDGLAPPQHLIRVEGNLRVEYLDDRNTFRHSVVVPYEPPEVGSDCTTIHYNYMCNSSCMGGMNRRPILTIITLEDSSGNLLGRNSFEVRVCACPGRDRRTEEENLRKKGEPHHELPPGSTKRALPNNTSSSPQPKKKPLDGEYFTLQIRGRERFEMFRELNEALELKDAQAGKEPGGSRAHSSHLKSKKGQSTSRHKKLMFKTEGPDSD
Sequence of Peroxisome proliferator-activated receptor gamma (Homo sapiens) (P37231 whole entry, looked up, the tested form may be a part): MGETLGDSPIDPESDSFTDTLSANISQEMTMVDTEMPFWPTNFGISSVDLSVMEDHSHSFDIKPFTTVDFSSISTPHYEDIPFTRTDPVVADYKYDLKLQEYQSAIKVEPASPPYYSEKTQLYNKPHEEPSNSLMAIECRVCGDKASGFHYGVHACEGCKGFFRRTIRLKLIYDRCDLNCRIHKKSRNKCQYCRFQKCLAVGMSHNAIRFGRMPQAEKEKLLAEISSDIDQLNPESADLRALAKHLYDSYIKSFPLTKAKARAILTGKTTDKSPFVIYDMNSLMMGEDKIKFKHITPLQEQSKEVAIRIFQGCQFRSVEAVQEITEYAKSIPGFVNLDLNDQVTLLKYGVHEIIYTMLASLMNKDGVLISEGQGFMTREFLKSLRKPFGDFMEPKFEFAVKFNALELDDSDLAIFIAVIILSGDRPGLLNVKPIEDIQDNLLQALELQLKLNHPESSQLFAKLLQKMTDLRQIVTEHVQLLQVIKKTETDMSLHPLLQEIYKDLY
Sequence of human Retinoic Acid Receptor beta (RARb), RARB (gene 5915) (P10826 whole entry, looked up, the tested form may be a part): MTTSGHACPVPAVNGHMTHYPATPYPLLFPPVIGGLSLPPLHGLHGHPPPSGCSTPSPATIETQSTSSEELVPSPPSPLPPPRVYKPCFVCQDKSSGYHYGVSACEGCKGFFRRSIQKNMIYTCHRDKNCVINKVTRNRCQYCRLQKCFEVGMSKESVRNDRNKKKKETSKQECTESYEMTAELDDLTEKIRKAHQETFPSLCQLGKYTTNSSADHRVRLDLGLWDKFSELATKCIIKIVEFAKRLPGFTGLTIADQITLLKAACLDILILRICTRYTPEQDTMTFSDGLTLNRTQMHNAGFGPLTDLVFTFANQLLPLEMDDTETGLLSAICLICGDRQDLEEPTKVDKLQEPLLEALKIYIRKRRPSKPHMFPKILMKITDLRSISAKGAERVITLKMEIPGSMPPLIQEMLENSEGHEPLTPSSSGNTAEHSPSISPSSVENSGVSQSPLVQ
Sequence of Retinoic acid receptor alpha (Homo sapiens) (P10276 whole entry, looked up, the tested form may be a part): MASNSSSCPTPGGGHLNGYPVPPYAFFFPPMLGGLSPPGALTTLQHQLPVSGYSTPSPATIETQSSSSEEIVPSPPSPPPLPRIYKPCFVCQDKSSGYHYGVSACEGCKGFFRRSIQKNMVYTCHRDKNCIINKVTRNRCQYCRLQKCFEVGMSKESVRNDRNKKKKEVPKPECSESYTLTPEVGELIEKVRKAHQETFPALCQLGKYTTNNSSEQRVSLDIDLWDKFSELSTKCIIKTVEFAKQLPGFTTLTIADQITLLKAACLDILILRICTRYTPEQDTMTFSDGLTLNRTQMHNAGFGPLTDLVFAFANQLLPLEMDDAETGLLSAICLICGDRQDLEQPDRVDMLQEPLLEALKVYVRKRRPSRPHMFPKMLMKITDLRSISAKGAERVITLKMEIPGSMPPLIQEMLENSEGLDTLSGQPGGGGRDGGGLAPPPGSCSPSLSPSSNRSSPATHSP
Sequence of Nuclear respiratory factor 1 (Homo sapiens) (Q16656 whole entry, looked up): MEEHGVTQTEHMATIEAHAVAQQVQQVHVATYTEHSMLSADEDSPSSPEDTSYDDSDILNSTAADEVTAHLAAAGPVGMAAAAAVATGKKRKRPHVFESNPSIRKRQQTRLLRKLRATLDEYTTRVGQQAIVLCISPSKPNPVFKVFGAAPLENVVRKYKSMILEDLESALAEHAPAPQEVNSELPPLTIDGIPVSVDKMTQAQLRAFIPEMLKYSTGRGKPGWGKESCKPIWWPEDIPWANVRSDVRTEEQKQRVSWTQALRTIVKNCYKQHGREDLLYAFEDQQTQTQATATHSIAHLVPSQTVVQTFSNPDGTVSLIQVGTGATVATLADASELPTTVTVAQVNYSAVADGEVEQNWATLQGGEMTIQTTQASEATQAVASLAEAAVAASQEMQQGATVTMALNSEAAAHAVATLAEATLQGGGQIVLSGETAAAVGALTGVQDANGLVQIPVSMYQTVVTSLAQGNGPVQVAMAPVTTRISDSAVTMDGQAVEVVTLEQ
Sequence of human Peroxisome Proliferator-activated Receptor delta (PPARd), PPARD (gene 5467) (Q03181 whole entry, looked up, the tested form may be a part): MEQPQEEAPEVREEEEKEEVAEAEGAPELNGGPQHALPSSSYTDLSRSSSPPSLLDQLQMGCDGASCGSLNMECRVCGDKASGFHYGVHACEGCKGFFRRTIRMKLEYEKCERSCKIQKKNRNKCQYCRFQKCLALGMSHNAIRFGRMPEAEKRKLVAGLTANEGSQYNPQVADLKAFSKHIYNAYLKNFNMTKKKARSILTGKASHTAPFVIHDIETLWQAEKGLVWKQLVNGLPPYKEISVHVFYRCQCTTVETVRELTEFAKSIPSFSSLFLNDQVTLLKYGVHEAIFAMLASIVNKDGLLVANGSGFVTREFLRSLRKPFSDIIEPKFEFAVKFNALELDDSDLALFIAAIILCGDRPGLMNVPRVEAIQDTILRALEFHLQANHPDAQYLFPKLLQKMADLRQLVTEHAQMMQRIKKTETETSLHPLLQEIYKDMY
Sequence of human Peroxisome Proliferator-activated Receptor alpha (PPARa), PPARA (gene 5465) (Q07869 whole entry, looked up, the tested form may be a part): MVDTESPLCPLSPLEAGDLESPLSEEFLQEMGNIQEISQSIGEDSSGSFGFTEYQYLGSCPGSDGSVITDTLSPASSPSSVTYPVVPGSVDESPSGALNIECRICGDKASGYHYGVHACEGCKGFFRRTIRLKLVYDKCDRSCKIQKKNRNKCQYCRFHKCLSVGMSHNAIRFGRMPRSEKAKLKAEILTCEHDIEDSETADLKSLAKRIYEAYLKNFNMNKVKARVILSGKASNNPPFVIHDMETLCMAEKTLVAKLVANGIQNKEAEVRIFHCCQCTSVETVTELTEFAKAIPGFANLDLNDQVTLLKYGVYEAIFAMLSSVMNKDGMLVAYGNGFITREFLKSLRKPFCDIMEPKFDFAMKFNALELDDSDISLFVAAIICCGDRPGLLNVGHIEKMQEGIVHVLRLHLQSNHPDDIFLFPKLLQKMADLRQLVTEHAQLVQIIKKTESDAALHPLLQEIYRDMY

## S=C1NCCN1
[1]
  outcome: inactive
[2]
  outcome: inactive
[3]
  outcome: inactive
[4]
  outcome: inactive
[5]
  outcome: inactive
[6]
  outcome: inactive
[7]
  outcome: inactive
[8]
  outcome: inactive
[9]
  outcome: inactive
[10]
  outcome: inactive
[11]
  outcome: inactive
[12]
  outcome: inactive
[13]
  outcome: inactive
[14]
  outcome: inactive

## CCc1cccc(C)c1N(C(=O)CCl)C(C)COC (stereo not given)
[1]
  outcome: inactive
[2]
  outcome: inactive
[3]
  outcome: inactive
[4]
  outcome: inactive
[5]
  AC50: 5.18 µM (active)
[6]
  AC50: 14.2 µM (active)
[7]
  outcome: inactive
[8]
  outcome: inactive
[9]
  outcome: inactive
[10]
  outcome: inactive
[11]
  outcome: inactive
[12]
  outcome: inactive
[15]
  outcome: inactive
[13]
  AC50: 13.5 µM (active)
[14]
  outcome: inactive

## CSc1nnc(C(C)(C)C)c(=O)n1N
[1]
  outcome: inactive
[2]
  outcome: inactive
[3]
  outcome: inactive
[4]
  outcome: inactive
[5]
  outcome: inactive
[6]
  outcome: inactive
[7]
  outcome: inactive
[8]
  outcome: inactive
[9]
  outcome: inactive
[10]
  outcome: inactive
[11]
  outcome: inactive
[16]
  outcome: inactive
[12]
  outcome: inactive
[17]
  outcome: inactive
[15]
  outcome: inactive
[18]
  outcome: inactive

## CCc1cnc(C2=NC(C)(C(C)C)C(=O)N2)c(C(=O)O)c1 (stereo not given)
[1]
  outcome: inactive
[2]
  outcome: inactive
[3]
  outcome: inactive
[5]
  outcome: inactive
[6]
  outcome: inactive
[8]
  outcome: inactive
[9]
  outcome: inactive
[10]
  outcome: inactive
[11]
  outcome: inactive
[12]
  outcome: inactive
[13]
  outcome: inactive

## COP(=O)(OC)OC(Br)C(Cl)(Cl)Br (stereo not given)
[1]
  outcome: inactive
[2]
  outcome: inactive
[3]
  outcome: inactive
[5]
  outcome: inactive
[6]
  outcome: inactive
[8]
  AC50: 16.3 µM (active)
[9]
  AC50: 31.7 µM (active)
[10]
  AC50: 29.7 µM (active)
[11]
  AC50: 33.2 µM (active)
[19]
  outcome: inactive
[16]
  AC50: 36.4 µM (active)
[17]
  outcome: inactive
[15]
  AC50: 16 µM (active)
[13]
  outcome: inactive
[18]
  outcome: inactive

## Cc1cc(C2CC2)nc(Nc2ccccc2)n1
[1]
  AC50: 76 µM (active)
[2]
  AC50: 29.3 µM (active)
[3]
  outcome: inactive
[5]
  AC50: 13 µM (active)
[6]
  AC50: 15.7 µM (active)
[7]
  outcome: inactive
[8]
  outcome: inactive
[9]
  outcome: inactive
[10]
  outcome: inactive
[11]
  AC50: 9.49 µM (active)
[20]
  outcome: inactive
[19]
  outcome: inactive
[17]
  outcome: inactive
[13]
  AC50: 50 µM (active)
[14]
  outcome: inactive
[18]
  outcome: inactive

## O=C(O)c1cc(Oc2ccc(C(F)(F)F)cc2Cl)ccc1[N+](=O)[O-]
[1]
  outcome: inactive
[2]
  outcome: inactive
[3]
  outcome: inactive
[4]
  outcome: inactive
[5]
  outcome: inactive
[6]
  outcome: inactive
[8]
  outcome: inactive
[9]
  AC50: 29.2 µM (active)
[10]
  outcome: inactive
[11]
  outcome: inactive
[20]
  outcome: inactive
[16]
  outcome: inactive
[12]
  outcome: inactive
[17]
  AC50: 2.9 µM (active)
[15]
  outcome: inactive
[13]
  AC50: 37.1 µM (active)
[14]
  outcome: inactive
[18]
  outcome: inactive
